Experimental data taken from PubChem BioAssay (NCATS).
Results filed as inconclusive are left out. Values without a mark were called inactive. Active and inactive are the calls of the source. Calls come from the whole dose curve; as a rule, active = well fitted cell-killing curve with a large enough effect; inconclusive = small, poorly fitted or top-dose-only effect; inactive = no such curve, though single readings can be large or run the other way.

Assay: qHTS of pediatric cancer cell lines to identify multiple opportunities for drug repurposing: Primary screen for Rh30 cells (AID 1347107); note: nearly all actives have a fitted effect of over 75% in size
Details: Rh30 rhabdomyosarcoma viability, CellTiter-Glo luminescence, 48 h; series mostly up to 46 µM
Text: Drug repurposing or repositioning has been offered as a strategy for drug development in oncology programs. This approach has special potential for childhood cancers and other rare or orphan diseases, where the expected return on new drug development has been a disincentive to pharmaceuticals.
In this project we exploit the poly-pharmacology of drugs to discover new indications via phenotypic screening of a panel of 19 well-characterized cell lines derived from solid tumors seen in children and adolescents. The goal is to identify approved drugs with previously unrecognized anticancer properties that has the potential to reveal new mechanisms and biological processes involved in carcinogenesis or drug resistance. We employed a titration-based paradigm (quantitative high-throughput screening or qHTS), where all compounds were tested at multiple concentrations for their effect on cell viability. Concentration-response curves (CRCs) were derived directly from the primary screen, and both potency and efficacy values were used to identify compounds with robust bioactivity profiles. We screened the NIH Chemical Genomics Center (NCGC) Pharmaceutical Collection (NPC) and Mechanism Interrogation Plate (MIPE) small molecule collections of approved and investigational compounds against these cell lines; and measured metabolically active cells after 48 hours of compound treatment as a proxy for cell viability.
Assay Submitter: Nathalia J. Martinez, National Center for Advancing Translational Sciences, National Institutes of Health, Rockville, MD, USA; email: natalia.martinez@nih.gov
[1] Shen, M et al. Quantitative high-throughput phenotypic screening of pediatric cancer cell lines identifies multiple opportunities for drug repurposing. Oncotarget 2017 Dec 19;9(4):4758-4772. PMID 29435139.
The cells were obtained from University of North Carolina (UNC), Pediatric Preclinical Testing Program (PPT), and Coriell Institute (CI).
qHTS cell viability assay:
Cells were assayed in growth media at a density of 500-1,000 cells/well. Five microliters of cells were dispensed into 1,536-well, white, solid-bottom, TC-treated plates (Greiner Bio One) using a multidrop dispenser and incubated at 37 degrees C, 5% CO2, under a humidified atmosphere for 5 hours. Twenty-three nanoliters of compounds and controls (neutral control DMSO or positive control bortezomib at final concentration of 2.3 µM) were subsequently transferred by Kalypsys pintool. For primary screens, the MIPE collection was tested at 11-point dilutions (final concentrations range from 0.78 nM to 46 µM) and the NPC collection at 8-point dilutions (final concentrations range from 0.59 nM to 46 µM). Compounds tested in follow-up screens were assayed at 11-point dilutions. Cells were incubated for 48 hours, followed by addition of 3 µL of CellTiter-Glo (Promega). After a 15 min incubation at room temperature, samples were analyzed for luminescence intensity using a ViewLux High-throughput CCD imager equipped with clear filters.
% is set by controls: 0 for no effect and ±100 for the full control effect.

Structure (SMILES)	outcome	activity change, negative = cytotoxic
CN(N=O)C(=O)N[C@@H]1[C@@H](O)[C@H](O)[C@@H](CO)O[C@@H]1O	inactive	–
CC1(C)CO[C@@H](CC(=O)O)CN1	inactive	–
CCCCCCCCCCCCCCCCCCOCC(O)CO (stereo not given)	inactive	–
CSc1ccc2c(c1)C(N1CCN(C)CC1)Cc1ccccc1S2 (stereo not given)	inactive	–
[O-][n+]1cccc(CO)c1	inactive	–
C/C(=C(\CCOP(=O)(O)O)SC(=O)c1ccccc1)N(C=O)Cc1cnc(C)nc1N	–	26.4% [at 4.84 µM]
CC1=C(/C=C/C(C)=C/C=C/C(C)=C/C(=O)O)C(C)(C)CCC1	inactive	–
O=S(=O)(O)c1cc(I)c(O)c2ncccc12	inactive	–
COC(=O)C1=C(C)NC(C)=C(C(=O)OC)C1c1ccccc1[N+](=O)[O-]	inactive	–
O=C1O[C@H]([C@@H](O)CO)C(O)=C1O	inactive	–
Cc1cc2c(cc1S(N)(=O)=O)S(=O)(=O)CCC2	inactive	–
NC1CCN(c2cccc(Cl)n2)CC1	inactive	–
NC(=O)NC(=O)Cc1ccccc1	inactive	–
CN(C)CCCN1c2ccccc2CCc2ccccc21	inactive	–
Cn1c(=O)c2c(ncn2CC2OCCO2)n(C)c1=O	inactive	–
O=C(CCCN1CCN(c2ccccn2)CC1)c1ccc(F)cc1	inactive	–
CC(=O)Oc1c(C)c(C)c2c(c1C)CC[C@@](C)(CCC[C@H](C)CCC[C@H](C)CCCC(C)C)O2	inactive	–
CN(C)CCN(Cc1ccccc1)c1ccccn1	inactive	–
O=Cc1ccccc1C=O	inactive	–
Nc1ccc(S(=O)(=O)Nc2ccccc2)cc1	inactive	–

Structure (SMILES)	outcome	activity change, negative = cytotoxic
Nc1ncnc2c1ncn2[C@@H]1O[C@H](CO)[C@@H](O)[C@H]1O	inactive	–
O=C(O)CC(O)C(=O)O (stereo not given)	inactive	–
Nc1ccc(S(=O)(=O)Nc2nccs2)cc1	inactive	–
OC[C@H]1O[C@@H](O[C@@H]2[C@@H](CO)O[C@](O)(CO)[C@H]2O)[C@H](O)[C@@H](O)[C@H]1O	inactive	–
C=Cc1c(C)c2cc3[nH]c(cc4nc(cc5nc(cc1[nH]2)C(C)=C5CCC(=O)O)C(CCC(=O)O)=C4C)c(C)c3C=C	inactive	–
CCCCN1CCCC[C@H]1C(=O)Nc1c(C)cccc1C	inactive	–
CO/N=C(\C(=O)N[C@@H]1C(=O)N2C(C(=O)O)=C(CSc3nc(=O)c(O)nn3C)CS[C@H]12)c1csc(N)n1	inactive	–
CCn1cc(C(=O)O)c(=O)c2cnc(N3CCNCC3)nc21	inactive	–
CC(C)(C)C(=O)C(Oc1ccc(Cl)cc1)n1ccnc1 (stereo not given)	inactive	–
CCCCOc1cc(C(=O)OCCN(CC)CC)ccc1N	inactive	–
O=c1[nH]c(=O)c2[nH]c(=O)[nH]c2[nH]1	–	2.78% [at 9.22 µM]
NCC(=O)CCC(=O)O	inactive	–
O=C(Oc1ccccc1C(=O)O)c1ccccc1O	inactive	–
O=C1c2c(O)cccc2Cc2cccc(O)c21	inactive	–
COc1ccc(Cl)cc1C(=O)NCCc1ccc(S(=O)(=O)NC(=O)NC2CCCCC2)cc1	inactive	–
CCN(CC)CCNC(=O)c1cc(Cl)c(N)cc1OC	inactive	–
COc1ccc2cc1Oc1ccc(cc1)C[C@H]1c3c(cc4c(c3Oc3cc5c(cc3OC)CCN(C)[C@@H]5C2)OCO4)CCN1C	inactive	–
CN(C)CCOC(C)(c1ccccc1)c1ccccn1 (stereo not given)	inactive	–
CC1=C(CC(=O)O)c2cc(F)ccc2/C1=C\c1ccc(S(C)=O)cc1 (stereo not given)	inactive	–
N[C@H](C(=O)O)c1ccc(O)cc1	inactive	–
